# Experimental data as given in paper PMC7862700, “An all-to-all approach to the identification of sequence-specific readers for epigenetic DNA modifications on cytosine”.
# How the values were obtained:
# Assay in all cases: DAPPL (digital affinity profiling via proximity ligation, sequencing); 10 mM Tris-HCl pH 7.5, 50 mM NaCl, 1 mM DTT, 4% glycerol, room temperature, 30 min; GST-TFs on glutathione beads, 16-mer random dsDNA library, 0.1% formaldehyde crosslink after washing; high values mean tight binding
# [1] = molecular target: T1, FLI1 (Homo sapiens, UniProt Q01543 1-452); conditions: protein: recombinant; tags: N-terminal GST; dsDNA, one strand shown
# T1 sequence: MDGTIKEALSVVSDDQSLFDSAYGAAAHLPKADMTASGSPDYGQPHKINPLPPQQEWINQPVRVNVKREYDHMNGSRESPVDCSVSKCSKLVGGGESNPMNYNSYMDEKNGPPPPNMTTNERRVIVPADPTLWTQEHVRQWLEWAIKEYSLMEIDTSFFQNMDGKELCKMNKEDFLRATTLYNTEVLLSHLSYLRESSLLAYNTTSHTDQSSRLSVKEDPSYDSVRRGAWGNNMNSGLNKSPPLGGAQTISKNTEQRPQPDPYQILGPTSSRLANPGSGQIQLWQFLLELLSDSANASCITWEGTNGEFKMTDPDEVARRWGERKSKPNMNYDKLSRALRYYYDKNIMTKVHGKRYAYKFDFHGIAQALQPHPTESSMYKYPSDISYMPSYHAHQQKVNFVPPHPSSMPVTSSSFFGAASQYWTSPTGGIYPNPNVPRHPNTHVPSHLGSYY
# In short: (§1)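 After expression in yeast as GST fusions, human transcription factors were bound to glutathione beads, DNA-barcoded and mixed with a tag-only sample. The pools were incubated with 200 nmole of a 16-mer random double-stranded DNA library in Tris/NaCl/DTT/glycerol buffer (30 min, room temperature), washed and crosslinked with 0.1% formaldehyde. Proximity ligation with BsaI/T4 ligase ran for 1 h at 37 °C, before PCR amplification and sequencing on an Illumina NextSeq500. Binding signal is a hexamer's read frequency for a factor divided by its frequency for the tag-only sample.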
# [2] = molecular target: T2, ELK1 (Homo sapiens, UniProt P19419 1-428); conditions: protein: recombinant; tags: N-terminal GST; dsDNA, one strand shown
# T2 sequence: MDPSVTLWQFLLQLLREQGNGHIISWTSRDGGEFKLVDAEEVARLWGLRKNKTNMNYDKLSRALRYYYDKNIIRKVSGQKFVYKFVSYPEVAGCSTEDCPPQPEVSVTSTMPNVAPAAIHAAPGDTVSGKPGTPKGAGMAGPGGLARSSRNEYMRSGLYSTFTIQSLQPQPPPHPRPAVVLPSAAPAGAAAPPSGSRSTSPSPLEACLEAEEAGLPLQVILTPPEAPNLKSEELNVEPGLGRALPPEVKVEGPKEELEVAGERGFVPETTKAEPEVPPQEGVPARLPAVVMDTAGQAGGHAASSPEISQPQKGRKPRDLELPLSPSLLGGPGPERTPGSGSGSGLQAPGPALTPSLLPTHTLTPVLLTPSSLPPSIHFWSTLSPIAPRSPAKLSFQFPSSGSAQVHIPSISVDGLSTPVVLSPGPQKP
# In short: as §1
# [3] = molecular target: T3, GABPA (Homo sapiens, UniProt Q06546 1-454); conditions: protein: recombinant; tags: N-terminal GST; dsDNA, one strand shown
# T3 sequence: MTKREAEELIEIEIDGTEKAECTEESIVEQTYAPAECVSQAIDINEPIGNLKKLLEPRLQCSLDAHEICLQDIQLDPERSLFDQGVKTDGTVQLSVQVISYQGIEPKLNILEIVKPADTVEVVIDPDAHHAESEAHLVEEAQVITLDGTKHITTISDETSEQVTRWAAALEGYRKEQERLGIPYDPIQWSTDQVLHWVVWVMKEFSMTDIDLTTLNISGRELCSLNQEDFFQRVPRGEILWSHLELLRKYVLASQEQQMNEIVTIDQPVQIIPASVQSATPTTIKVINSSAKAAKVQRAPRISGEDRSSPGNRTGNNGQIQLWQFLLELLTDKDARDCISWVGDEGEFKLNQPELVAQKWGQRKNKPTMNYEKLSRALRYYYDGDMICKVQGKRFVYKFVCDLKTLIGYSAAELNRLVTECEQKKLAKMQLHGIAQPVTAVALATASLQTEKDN
# In short: as §1
# [4] = molecular target: T4, ERG (Homo sapiens, UniProt P11308 1-479); conditions: protein: recombinant; tags: N-terminal GST; dsDNA, one strand shown
# T4 sequence: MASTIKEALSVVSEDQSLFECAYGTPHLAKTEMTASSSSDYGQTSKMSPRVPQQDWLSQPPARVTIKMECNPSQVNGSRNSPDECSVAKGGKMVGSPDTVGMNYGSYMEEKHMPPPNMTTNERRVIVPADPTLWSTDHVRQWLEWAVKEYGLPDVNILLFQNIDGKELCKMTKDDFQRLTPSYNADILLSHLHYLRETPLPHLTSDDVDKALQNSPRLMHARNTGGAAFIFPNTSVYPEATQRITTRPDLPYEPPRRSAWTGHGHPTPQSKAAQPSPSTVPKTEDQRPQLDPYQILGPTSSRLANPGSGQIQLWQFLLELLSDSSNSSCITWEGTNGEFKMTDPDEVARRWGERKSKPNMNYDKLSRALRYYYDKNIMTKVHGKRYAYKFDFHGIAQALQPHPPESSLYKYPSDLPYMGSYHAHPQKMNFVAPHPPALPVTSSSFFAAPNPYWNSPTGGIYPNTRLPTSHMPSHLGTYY
# In short: as §1
# [5] = molecular target: ELF1 (Homo sapiens, UniProt P32519 1-619); conditions: protein: recombinant; tags: N-terminal GST; dsDNA, one strand shown
# In short: as §1
# [6] = molecular target: T5, EHF (Homo sapiens, UniProt Q9NZC4 1-300); conditions: protein: recombinant; tags: N-terminal GST; dsDNA, one strand shown
# T5 sequence: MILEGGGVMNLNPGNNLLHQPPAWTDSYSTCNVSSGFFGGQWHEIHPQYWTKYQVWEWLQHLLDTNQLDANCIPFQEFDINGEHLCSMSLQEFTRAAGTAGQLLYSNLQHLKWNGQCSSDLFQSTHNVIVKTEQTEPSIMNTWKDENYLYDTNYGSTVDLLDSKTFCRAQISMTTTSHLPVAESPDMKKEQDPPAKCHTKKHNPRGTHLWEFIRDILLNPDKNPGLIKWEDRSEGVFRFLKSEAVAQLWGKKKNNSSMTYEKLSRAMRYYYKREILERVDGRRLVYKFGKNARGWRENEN
# In short: as §1
# [7] = molecular target: SPI1 (Homo sapiens, UniProt P17947 1-270); conditions: protein: recombinant; tags: N-terminal GST; dsDNA, one strand shown
# In short: as §1
# [8] = molecular target: SPIB (Homo sapiens, UniProt Q01892 1-262); conditions: protein: recombinant; tags: N-terminal GST; dsDNA, one strand shown
# In short: as §1
# [9] = molecular target: T6, ELK3 (Homo sapiens, UniProt P41970 1-407); conditions: protein: recombinant; tags: N-terminal GST; dsDNA, one strand shown
# T6 sequence: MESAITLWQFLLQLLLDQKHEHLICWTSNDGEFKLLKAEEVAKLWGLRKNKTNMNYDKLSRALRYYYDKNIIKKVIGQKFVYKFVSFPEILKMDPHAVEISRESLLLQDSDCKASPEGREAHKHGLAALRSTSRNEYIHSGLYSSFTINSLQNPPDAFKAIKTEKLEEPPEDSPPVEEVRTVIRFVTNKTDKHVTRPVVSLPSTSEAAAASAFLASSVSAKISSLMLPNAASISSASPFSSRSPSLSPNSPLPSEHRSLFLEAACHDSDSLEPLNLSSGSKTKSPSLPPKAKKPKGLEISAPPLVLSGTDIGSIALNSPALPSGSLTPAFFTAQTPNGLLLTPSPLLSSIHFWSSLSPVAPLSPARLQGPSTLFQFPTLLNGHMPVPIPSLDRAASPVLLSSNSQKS
# In short: as §1
# [10] = molecular target: T7, FEV (Homo sapiens, UniProt Q99581 1-238); conditions: protein: recombinant; tags: N-terminal GST; dsDNA, one strand shown
# T7 sequence: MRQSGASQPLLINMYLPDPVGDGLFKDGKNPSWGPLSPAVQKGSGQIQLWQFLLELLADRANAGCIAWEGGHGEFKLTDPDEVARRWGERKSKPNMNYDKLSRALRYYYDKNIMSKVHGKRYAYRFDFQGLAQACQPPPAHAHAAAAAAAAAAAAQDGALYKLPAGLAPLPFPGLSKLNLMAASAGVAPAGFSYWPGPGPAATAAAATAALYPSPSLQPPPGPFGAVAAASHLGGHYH
# In short: as §1
# [11] = molecular target: ETV5 (Homo sapiens, UniProt P41161 1-510); conditions: protein: recombinant; tags: N-terminal GST; dsDNA, one strand shown
# In short: as §1
# [12] = molecular target: HSF1 (Homo sapiens, UniProt Q00613 1-529); conditions: protein: recombinant; tags: N-terminal GST; chain copies: 3; dsDNA, one strand shown
# In short: as §1
# [13] = molecular target: T8, SPIC (Homo sapiens, UniProt Q8N5J4 1-248); conditions: protein: recombinant; tags: N-terminal GST; dsDNA, one strand shown
# T8 sequence: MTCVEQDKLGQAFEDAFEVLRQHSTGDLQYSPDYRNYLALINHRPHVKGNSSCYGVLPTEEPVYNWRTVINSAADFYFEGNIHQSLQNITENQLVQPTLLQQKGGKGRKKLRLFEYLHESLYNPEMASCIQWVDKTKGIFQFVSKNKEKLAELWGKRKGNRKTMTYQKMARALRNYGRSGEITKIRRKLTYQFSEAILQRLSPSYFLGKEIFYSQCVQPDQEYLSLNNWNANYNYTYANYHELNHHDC
# In short: as §1
# [14] = molecular target: ELF4 (Homo sapiens, UniProt Q99607 1-663); conditions: protein: recombinant; tags: N-terminal GST; dsDNA, one strand shown
# In short: as §1
# [15] = molecular target: T9, ELK4 (Homo sapiens, UniProt P28324-2 1-405); conditions: protein: recombinant; tags: N-terminal GST; dsDNA, one strand shown
# T9 sequence: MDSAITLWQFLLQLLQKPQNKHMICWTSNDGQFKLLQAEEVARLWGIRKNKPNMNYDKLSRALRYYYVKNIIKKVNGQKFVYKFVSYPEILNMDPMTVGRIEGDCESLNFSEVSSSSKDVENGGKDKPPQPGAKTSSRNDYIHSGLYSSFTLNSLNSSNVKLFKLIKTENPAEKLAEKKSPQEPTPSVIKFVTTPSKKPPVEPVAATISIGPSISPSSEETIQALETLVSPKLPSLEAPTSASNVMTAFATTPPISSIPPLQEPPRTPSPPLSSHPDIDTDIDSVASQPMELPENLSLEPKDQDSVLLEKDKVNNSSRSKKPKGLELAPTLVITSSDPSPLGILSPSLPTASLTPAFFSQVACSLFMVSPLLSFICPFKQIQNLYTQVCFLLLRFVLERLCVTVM
# In short: as §1
# [16] = molecular target: T10, ETV2 (Homo sapiens, UniProt O00321 1-342); conditions: protein: recombinant; tags: N-terminal GST; dsDNA, one strand shown
# T10 sequence: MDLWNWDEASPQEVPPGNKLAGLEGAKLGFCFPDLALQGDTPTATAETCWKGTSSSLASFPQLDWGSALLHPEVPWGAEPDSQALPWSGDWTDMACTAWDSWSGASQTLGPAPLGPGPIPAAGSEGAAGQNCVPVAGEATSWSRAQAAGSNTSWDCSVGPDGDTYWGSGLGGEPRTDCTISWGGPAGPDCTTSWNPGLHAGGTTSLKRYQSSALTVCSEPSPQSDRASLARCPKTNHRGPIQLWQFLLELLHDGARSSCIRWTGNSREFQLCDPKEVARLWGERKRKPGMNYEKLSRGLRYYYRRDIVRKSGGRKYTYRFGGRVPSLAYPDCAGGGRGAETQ
# In short: as §1
# [17] = molecular target: T11, ELF3 (Homo sapiens, UniProt P78545 1-371); conditions: protein: recombinant; tags: N-terminal GST; dsDNA, one strand shown
# T11 sequence: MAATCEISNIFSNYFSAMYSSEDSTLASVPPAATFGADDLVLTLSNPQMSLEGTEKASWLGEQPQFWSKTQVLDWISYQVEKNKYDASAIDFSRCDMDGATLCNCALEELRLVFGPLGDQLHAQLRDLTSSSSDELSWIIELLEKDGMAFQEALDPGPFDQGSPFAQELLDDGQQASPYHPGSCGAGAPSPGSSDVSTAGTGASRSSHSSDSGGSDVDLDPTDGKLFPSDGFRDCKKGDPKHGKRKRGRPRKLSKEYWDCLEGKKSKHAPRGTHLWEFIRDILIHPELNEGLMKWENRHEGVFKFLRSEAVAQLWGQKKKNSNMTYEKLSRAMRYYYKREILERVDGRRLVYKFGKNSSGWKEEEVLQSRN
# In short: as §1
# [18] = molecular target: CRX (Homo sapiens, UniProt O43186 1-299); conditions: protein: recombinant; tags: N-terminal GST; dsDNA, one strand shown
# In short: as §1
# [19] = molecular target: ETV1 (Homo sapiens, UniProt P50549 1-477); conditions: protein: recombinant; tags: N-terminal GST; dsDNA, one strand shown
# In short: as §1
# Sequence of ELF1 (P32519 whole entry): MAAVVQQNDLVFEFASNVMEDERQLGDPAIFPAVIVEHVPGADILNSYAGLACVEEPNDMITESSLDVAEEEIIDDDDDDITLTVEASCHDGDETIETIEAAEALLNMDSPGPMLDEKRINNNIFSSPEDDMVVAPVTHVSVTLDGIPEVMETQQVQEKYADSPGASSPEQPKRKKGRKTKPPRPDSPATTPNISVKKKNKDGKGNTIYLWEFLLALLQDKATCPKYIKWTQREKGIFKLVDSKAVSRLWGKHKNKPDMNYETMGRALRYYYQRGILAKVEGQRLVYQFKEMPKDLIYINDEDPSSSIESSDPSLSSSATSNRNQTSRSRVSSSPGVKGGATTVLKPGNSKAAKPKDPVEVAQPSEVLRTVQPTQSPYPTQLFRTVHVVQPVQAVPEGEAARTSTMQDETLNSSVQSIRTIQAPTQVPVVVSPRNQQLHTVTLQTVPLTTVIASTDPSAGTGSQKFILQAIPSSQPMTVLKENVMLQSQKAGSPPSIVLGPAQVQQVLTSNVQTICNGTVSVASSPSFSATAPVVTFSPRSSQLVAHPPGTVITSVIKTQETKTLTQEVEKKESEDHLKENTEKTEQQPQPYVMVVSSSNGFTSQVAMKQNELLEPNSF
# Sequence of CRX (O43186 whole entry): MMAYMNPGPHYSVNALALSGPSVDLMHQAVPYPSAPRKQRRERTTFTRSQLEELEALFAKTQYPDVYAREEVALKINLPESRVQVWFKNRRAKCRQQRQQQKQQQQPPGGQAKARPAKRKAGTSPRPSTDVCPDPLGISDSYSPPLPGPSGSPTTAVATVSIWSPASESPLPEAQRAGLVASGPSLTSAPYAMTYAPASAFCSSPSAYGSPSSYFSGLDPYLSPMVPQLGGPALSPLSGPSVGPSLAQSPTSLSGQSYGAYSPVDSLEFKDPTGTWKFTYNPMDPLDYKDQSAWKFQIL
# Sequence of ETV1 (P50549 whole entry): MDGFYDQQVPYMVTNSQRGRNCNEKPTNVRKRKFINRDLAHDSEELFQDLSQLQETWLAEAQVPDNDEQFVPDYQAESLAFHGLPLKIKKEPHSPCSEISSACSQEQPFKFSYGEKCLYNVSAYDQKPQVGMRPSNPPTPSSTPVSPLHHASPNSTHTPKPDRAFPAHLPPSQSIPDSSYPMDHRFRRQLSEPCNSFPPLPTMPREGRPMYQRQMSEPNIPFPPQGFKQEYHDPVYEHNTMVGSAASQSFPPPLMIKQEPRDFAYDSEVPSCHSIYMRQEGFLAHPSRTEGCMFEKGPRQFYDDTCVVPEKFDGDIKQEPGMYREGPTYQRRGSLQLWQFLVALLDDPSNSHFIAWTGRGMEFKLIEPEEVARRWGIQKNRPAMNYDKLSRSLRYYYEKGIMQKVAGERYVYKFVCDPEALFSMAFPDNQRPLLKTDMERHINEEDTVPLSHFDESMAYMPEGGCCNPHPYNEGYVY
# Sequence of SPIB (Q01892 whole entry): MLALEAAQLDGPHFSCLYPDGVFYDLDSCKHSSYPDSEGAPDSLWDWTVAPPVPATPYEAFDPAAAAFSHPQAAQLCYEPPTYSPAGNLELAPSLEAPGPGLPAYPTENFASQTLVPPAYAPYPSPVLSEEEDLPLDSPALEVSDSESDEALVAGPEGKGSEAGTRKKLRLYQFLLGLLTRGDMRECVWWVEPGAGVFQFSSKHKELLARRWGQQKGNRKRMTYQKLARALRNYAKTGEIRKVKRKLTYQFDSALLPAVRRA
# Sequence of ELF4 (Q99607 whole entry): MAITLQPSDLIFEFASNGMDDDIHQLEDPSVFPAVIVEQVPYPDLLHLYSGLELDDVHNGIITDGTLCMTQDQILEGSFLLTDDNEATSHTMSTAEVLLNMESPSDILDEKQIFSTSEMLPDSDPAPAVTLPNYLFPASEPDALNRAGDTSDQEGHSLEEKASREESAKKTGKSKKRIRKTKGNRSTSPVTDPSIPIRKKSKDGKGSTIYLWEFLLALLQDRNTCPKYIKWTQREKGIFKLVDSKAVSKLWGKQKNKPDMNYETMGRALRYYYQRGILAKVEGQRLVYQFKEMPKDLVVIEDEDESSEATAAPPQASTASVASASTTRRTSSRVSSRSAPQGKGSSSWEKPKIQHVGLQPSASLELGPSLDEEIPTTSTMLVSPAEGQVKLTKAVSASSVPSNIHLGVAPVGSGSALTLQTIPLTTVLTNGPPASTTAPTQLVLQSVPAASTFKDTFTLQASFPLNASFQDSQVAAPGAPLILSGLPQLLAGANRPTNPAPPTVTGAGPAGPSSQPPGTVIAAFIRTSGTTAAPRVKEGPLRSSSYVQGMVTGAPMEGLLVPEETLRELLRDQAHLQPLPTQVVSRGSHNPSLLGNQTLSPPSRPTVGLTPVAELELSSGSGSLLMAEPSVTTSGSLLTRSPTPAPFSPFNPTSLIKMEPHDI
# Sequence of HSF1 (Q00613 whole entry): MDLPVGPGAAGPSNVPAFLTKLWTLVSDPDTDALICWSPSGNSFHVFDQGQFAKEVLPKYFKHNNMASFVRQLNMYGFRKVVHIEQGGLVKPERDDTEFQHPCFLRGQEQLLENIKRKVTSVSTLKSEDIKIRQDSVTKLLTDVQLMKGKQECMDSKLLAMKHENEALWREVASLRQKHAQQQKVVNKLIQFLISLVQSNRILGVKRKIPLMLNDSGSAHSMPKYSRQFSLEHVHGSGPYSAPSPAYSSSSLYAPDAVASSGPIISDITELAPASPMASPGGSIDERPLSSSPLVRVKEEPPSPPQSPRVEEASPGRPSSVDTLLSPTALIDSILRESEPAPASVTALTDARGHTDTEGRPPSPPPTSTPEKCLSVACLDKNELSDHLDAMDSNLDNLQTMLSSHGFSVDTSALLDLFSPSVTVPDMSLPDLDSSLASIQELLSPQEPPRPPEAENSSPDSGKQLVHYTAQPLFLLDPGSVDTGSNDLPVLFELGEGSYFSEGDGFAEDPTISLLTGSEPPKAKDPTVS
# Sequence of ETV5 (P41161 whole entry): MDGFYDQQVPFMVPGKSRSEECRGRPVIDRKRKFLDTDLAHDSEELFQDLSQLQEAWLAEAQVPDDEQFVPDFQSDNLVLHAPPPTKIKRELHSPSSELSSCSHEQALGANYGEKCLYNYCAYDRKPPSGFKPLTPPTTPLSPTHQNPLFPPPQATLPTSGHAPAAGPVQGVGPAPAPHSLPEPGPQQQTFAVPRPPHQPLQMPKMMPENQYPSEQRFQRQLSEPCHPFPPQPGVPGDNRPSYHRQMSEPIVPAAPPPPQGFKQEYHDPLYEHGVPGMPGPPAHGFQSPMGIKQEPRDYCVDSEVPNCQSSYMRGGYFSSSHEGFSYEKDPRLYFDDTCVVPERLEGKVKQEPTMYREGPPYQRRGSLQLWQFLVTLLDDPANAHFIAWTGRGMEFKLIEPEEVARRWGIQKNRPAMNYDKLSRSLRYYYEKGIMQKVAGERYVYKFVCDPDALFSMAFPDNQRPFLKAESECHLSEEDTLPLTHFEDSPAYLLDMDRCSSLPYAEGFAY
sequence,measurement,setting,value
CAGCTT,binding signal,[1],"1.2 fold enrichment (6-mer frequency, TF over GST control)"
same,binding signal,[2],"1.27 fold enrichment (6-mer frequency, TF over GST control)"
same,binding signal,[3],"1.22 fold enrichment (6-mer frequency, TF over GST control)"
same,binding signal,[4],"1.2 fold enrichment (6-mer frequency, TF over GST control)"
same,binding signal,[5],"1.26 fold enrichment (6-mer frequency, TF over GST control)"
same,binding signal,[6],"1.22 fold enrichment (6-mer frequency, TF over GST control)"
same,binding signal,[7],"1.19 fold enrichment (6-mer frequency, TF over GST control)"
same,binding signal,[8],"1.2 fold enrichment (6-mer frequency, TF over GST control)"
same,binding signal,[9],"1.3 fold enrichment (6-mer frequency, TF over GST control)"
same,binding signal,[10],"1.2 fold enrichment (6-mer frequency, TF over GST control)"
same,binding signal,[11],"1.17 fold enrichment (6-mer frequency, TF over GST control)"
same,binding signal,[12],"1.43 fold enrichment (6-mer frequency, TF over GST control)"
same,binding signal,[13],"1.01 fold enrichment (6-mer frequency, TF over GST control)"
same,binding signal,[14],"1.19 fold enrichment (6-mer frequency, TF over GST control)"
same,binding signal,[15],"1.24 fold enrichment (6-mer frequency, TF over GST control)"
same,binding signal,[16],"1.36 fold enrichment (6-mer frequency, TF over GST control)"
same,binding signal,[17],"1.19 fold enrichment (6-mer frequency, TF over GST control)"
same,binding signal,[18],"1.9 fold enrichment (6-mer frequency, TF over GST control)"
same,binding signal,[19],"1.16 fold enrichment (6-mer frequency, TF over GST control)"
